FBW7 act – FBW7 E3 ligase activators, primary screen, biochemical, AlphaScreen, human. F-box/WD repeat-containing protein 7 (Homo sapiens), Q969H0. AlphaScreen FBW7–phospho-cyclin E peptide binding, activator screen. normalized activity (activation), % at 26.1 µM. 650,000 compounds, 0.13% hits; in the data active means normalized activity above about 1.9%;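 further: purified mutant Fbw7 with reduced substrate affinity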
TEAD-YAP inh – TEAD-YAP interaction inhibition, primary screen, TEAD-YAP interaction inhibitor project, luminescence, HEK-TIYL cells; TEAD-Gal4/YAP UAS-luciferase luminescence; inhibition, % at 9.12 µM; 640,000 compounds, 1.4% hits; AID 1259422, 2018; in the data active means inhibition above about 32%;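 further: 0% = median of test compound wells and 100% = reference inhibitor wells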
GPR151 ag – activators of human GPR151, primary screen, cell-based, PathHunter beta-arrestin, luminescence | G-protein coupled receptor 151 (Homo sapiens), Q8TDV0 | PathHunter beta-arrestin GPR151 cells | activation, % at 11.2 µM | 650,000 compounds, 1% hits | AID 1508602, 2020; in the data active means activation above about 4.9%;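 further: 0% = median of compound wells and 100% = cells with positive control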
MITF primary – MITF inhibitors, primary screen, biochemical, AlphaScreen, human | inhibition, % at 2.6 µM | AlphaScreen MITF homodimerization, bead proximity signal | AID 1259374, 2018 | Microphthalmia-associated transcription factor (Homo sapiens), O75030 | 650,000 compounds, 0.91% hits; in the data active means inhibition above about 50%;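 further: 0% = vehicle wells with protein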
Target sequence (O75030 whole entry, looked up): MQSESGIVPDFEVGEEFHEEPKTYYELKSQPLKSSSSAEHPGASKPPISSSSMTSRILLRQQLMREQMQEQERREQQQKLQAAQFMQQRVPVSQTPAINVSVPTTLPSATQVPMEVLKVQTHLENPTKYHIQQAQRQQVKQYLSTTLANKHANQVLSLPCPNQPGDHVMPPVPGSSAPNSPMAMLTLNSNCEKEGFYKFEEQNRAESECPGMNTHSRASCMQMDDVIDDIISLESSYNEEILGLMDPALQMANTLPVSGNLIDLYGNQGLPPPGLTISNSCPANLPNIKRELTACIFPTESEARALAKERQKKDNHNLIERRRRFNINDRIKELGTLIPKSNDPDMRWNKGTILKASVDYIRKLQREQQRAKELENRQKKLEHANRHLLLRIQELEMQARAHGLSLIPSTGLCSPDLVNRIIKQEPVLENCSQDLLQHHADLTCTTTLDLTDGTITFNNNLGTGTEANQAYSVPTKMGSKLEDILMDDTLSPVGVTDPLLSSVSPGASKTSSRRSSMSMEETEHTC
* hit, by the source's call; ! = a repeat was not active. Most compounds without a hit are left out; they make up all but 3.4% or so of the library.

SMILES	FBW7 act	TEAD-YAP inh	GPR151 ag	MITF primary
Nc1cccc(-c2ccc(C(=O)NCCN3CCOCC3)s2)c1	1	-13	0	12
COC(=O)c1c(C)[nH]c(-c2csc(N)n2)c1C	0	51*	0	13
CCCCOc1ccc(-c2nc(C3CCC(CCCC)CC3)no2)cc1 (stereo not drawn)	0	3	0	-1
C=CCN1C(=O)/C(=C\c2cc(Br)ccc2O)SC1=Nc1ccccc1	0	1	1	7
COc1ccc(CCNc2nc(-c3ccccc3)ncc2C)cc1	0	42*	-2	-4
CCS(=O)(=O)c1ncc(Cl)c(C(=O)Nc2cccc(Cl)c2C)n1	0	57*	1	12
Nc1oncc1-c1ccc(NC(=O)C2COc3ccccc3C2)cc1 (stereo not drawn)	0	6	2	5
O=[N+]([O-])c1cc(CN2CCN(c3cccc(C(F)(F)F)c3)CC2)c2cccnc2c1O	0	20	-1	100*
Nc1c(C(=O)Nc2ccc(Cl)cn2)sc2nc3c(cc12)CCC3	0	94*	4	12
CC(=O)Nc1ccc(-c2csc(NCc3ccccc3)n2)cc1	0	-33	2	8
Cc1ccc(C(=O)Nc2sc(C)c(C)c2C(=O)O)cc1	0	49*	-2	-4
COCc1cc(CN(C)C2CCCCC2)c(O)c2ncccc12	-2	74*	0	67*
Cc1ccccc1C(=O)Nc1ccc(C(N)=O)cc1	0	-39	-2	4
C/C(=N\NC(=O)c1cccc([N+](=O)[O-])c1C)c1ccc(Cl)cc1	0	-4	0	10
COc1cc(Nc2cc(N3CCN(C(=O)c4ccco4)CC3)c3noc4c3c2C(=O)c2ccccc2-4)cc(OC)c1OC	0	40*	-2	9
Cc1ccc(C2=CC(c3ccc(C)cc3)n3ncnc3N2)cc1 (stereo not drawn)	0	-45	-1	-6
CC(=O)c1ccc(NC(=O)COC(=O)c2c3c(nc4ccccc24)CCC3)cc1	0	-7	1	-3
COc1cc(Br)cc(/C=N/NC(=O)c2ccc(C)nc2)c1O	-1	28	0	64*
O=C(O)CC/C(=N/NC(=O)c1ccccc1F)C(=O)O	0	-43	-1	19
COc1ccc(S(=O)(=O)Nc2ccc(-c3cn4ccc(C)nc4n3)cc2)cc1C	0	0	2	5
Fc1ccccc1CSc1nnnn1-c1ccc2c(c1)OCO2	0	-7	3	6
O=C(CSc1nc2ccccc2[nH]1)Nc1ccc(Cl)cn1	0	75*	1	6
CCCc1nc2c(=O)n(C)c(=O)nc-2n(C)n1	0	99*	-4	-4
COc1ccccc1Oc1ccc(S(=O)(=O)Nc2ccc3c(c2)OCCO3)cc1	0	44*	2	13
O=C(Nc1ccccc1)c1cccc(N2CCN(c3ccccn3)CC2)n1	0	-15	4	-15
SMILES	FBW7 act	TEAD-YAP inh	GPR151 ag	MITF primary
COc1cc2ccccc2cc1C(=O)Nc1ccc2oc(-c3ccncc3)nc2c1	0	-7	0	-11
Cc1cc(Nc2c(C)cccc2C)n2ncnc2n1	0	-5	-1	0
COc1cccc(C(=O)N2CCN(Cc3ccccc3[N+](=O)[O-])CC2)c1	0	-3	0	48
N#Cc1sc(NC(=O)c2cccc(Br)c2)nc1Cl	0	64*	-9	6
O=C(Nc1nc2ccc(-c3cn[nH]c3)cc2s1)C1COc2ccc(F)cc2C1 (stereo not drawn)	1	48*	-1	14
O=C(CN1CCN(CC(=O)Nc2ccccc2F)CC1)Nc1cccc(C(F)(F)F)c1	0	9	1	3
CN(C)/C=C/C=C/C(=O)c1ccccc1N(C)C	0	3	1	-6
O=C(NNc1ccccc1)c1ccc(Cl)c([N+](=O)[O-])c1	0	3	0	13
CC(=NCc1ccco1)c1c(C)[nH]n(-c2nc3ccccc3s2)c1=O	0	41*!	-8	14
CCC(Nc1ccc(Br)cc1)C(=O)N/N=C/c1ccc(O)cc1O (stereo not drawn)	0	76*	0	18
CCCCOc1ccccc1NS(=O)(=O)c1ccc(F)cc1	0	2	1	-3
CCN1CCN(CC(=O)Nc2ccc(Cl)cc2)C(=O)C1=O	1.9*	7	-2	19
O=C(Nc1nc(-c2ccccn2)cs1)C1CC1	0	-27	-1	35
CCc1nc2ccccc2n1C(=O)c1ccccc1C(=O)O	0	5	1	0
c1ccc(-c2cn3c(ccc4ccccc43)n2)cc1	0	85*	-5	3
CC(C)NC1CCC(Nc2cc(Nc3ccccc3C(N)=O)c(C(F)(F)F)cn2)CC1 (stereo not drawn)	0	94*	-2	9
COc1ccc(C(=O)[C@@H]2[C@@H](c3cccc(Br)c3)C(C#N)(C#N)[C@H]3C=Cc4ccccc4N23)cc1	0	64*	2	6
Cc1ccc(C)n1-c1ccc(C(=O)O)c(C(=O)O)c1	-1	1	0	-31
CCOC(=O)c1ccc(NC(=O)c2ccnn2C)cc1	0	-43	-6	-4
COc1ccc(CCn2c(C)cc(C(=O)CSc3nc(N)cc(=O)[nH]3)c2C)cc1	0	33*	0	7
CCCNc1nc(Nc2ccncc2)nc2c1ncn2-c1ccccc1	0	43*	-2	14
COc1ccccc1C(=O)Nc1ccc2nc(SCC(=O)Nc3c(C)cccc3C)sc2c1	0	-1	3	-9
O=C1CCC(c2ccccc2)=NN1c1ccccn1	0	-11	1	10
CCNc1nc(OC)nc(Oc2ccc(C(=O)OCC)cc2)n1	1	4	-1	11
COc1ccc(Nc2cc(C)c3c(O)cccc3n2)cc1	0	38*	-1	12
Cc1ccc(C)c(Cn2cnc3c(nnn3-c3cccc(Cl)c3)c2=O)c1	1	12	3	11
CCOC(=O)c1oc2ccccc2c1NC(=O)c1ccccc1OCC	0	53*	0	7
Cc1[nH]n(-c2ccccc2)c(=O)c1C(=O)c1cccc(Br)c1	0	59*	1	12
COc1cc(/C=C(\C#N)c2nc3ccccc3[nH]2)c(Br)cc1O	1	41*	-2	21

Bioassay records deposited in PubChem by The Scripps Research Institute Molecular Screening Center.
